We go through 15 compounds from PubChem BioAssay (EPA / NIEHS).

Read-out in assay [1]: Interleukin-8 (IL8), CXCL8 (gene 3576)
In words: BSK_CASM3C_IL8: BioMAP Diversity Plus: CASM3C Assay for Interleukin-8 (IL8) Biomarker Activity (AID 2283042).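 Note: IL-8 protein level quantified by ELISA.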 The following applies: primary human coronary artery smooth muscle cells; actives raise or lower the signal.

Read-out in assay [2]: Human Leukocyte Antigen - DR isotype (HLADR), HLA-DRA (gene 3122)
In words: BSK_CASM3C_HLADR: BioMAP Diversity Plus: CASM3C Assay for Human Leukocyte Antigen - DR isotype (HLADR) Biomarker Activity (AID 2283043).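 Note: cell-surface HLA-DR protein level quantified by ELISA.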 The following applies: primary human coronary artery smooth muscle cells; actives raise or lower the signal.

Read-out in assay [3]: Macrophage colony-stimulating factor (MCSF), CSF1 (gene 1435)
In words: BSK_CASM3C_MCSF: BioMAP Diversity Plus: CASM3C Assay for Macrophage colony-stimulating factor (MCSF) Biomarker Activity (AID 2283044).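 Note: M-CSF protein amount quantified by ELISA after 24 h exposure.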 The following applies: primary human coronary artery smooth muscle cells; actives raise or lower the signal.

Read-out in assay [4]: Monocyte Chemoattractant Protein-1 (MCP1), CCL2 (gene 6347)
In words: BSK_CASM3C_MCP1: BioMAP Diversity Plus: CASM3C Assay for Monocyte Chemoattractant Protein-1 (MCP1) Biomarker Activity (AID 2283046).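 Note: MCP-1 level quantified by ELISA 24 h after dosing.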 To be noted: primary human coronary artery smooth muscle cells; actives raise or lower the signal.

Assay [5] is described as follows: BSK_CASM3C_Proliferation: Cell Proliferation Assessment in the BioMAP Diversity Plus: CASM3C Assay (AID 2283047).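 Note: sulforhodamine B total protein stain as relative cell number at 560 nm; sub-confluent cells exposed 48 h before staining; fitted both ways against DMSO so gain or loss of cell number.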 To be noted: primary human coronary artery smooth muscle cells.
Read-out in assay [6]: Monokine induced gamma interferon (MIG), CXCL9 (gene 4283)
In words: BSK_CASM3C_MIG: BioMAP Diversity Plus: CASM3C Assay for Monokine induced gamma interferon (MIG) Biomarker Activity (AID 2283048).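 Note: MIG protein level measured by ELISA.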 The following applies: primary human coronary artery smooth muscle cells; actives raise or lower the signal.

Read-out in assay [7]: serum amyloid A (SAA), SAA1 (gene 6288)
The assay is described as follows: BSK_CASM3C_SAA: BioMAP Diversity Plus: CASM3C Assay for serum amyloid A (SAA) Biomarker Activity (AID 2283049).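 Note: SAA protein level quantified by ELISA.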 The following applies: primary human coronary artery smooth muscle cells; actives raise or lower the signal.

A short description of assay [8]: BSK_CASM3C_SRB: Viability Assessment in the BioMAP Diversity Plus: CASM3C Assay (AID 2283050).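 Note: total protein by SRB staining as cytotoxicity measure in parallel cultures; cells exposed to compound for 24 h.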 To be noted: primary human coronary artery smooth muscle cells.
Read-out in assay [9]: Thrombomodulin, THBD (gene 7056)
The assay is described as follows: BSK_CASM3C_Thrombomodulin: BioMAP Diversity Plus: CASM3C Assay for Thrombomodulin Biomarker Activity (AID 2283051).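 Note: thrombomodulin protein level measured by ELISA 24 h after dosing.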 To be noted: primary human coronary artery smooth muscle cells; actives raise or lower the signal.

Read-out in assay [10]: Low-density lipoprotein receptor (LDLR), LDLR (gene 3949)
The assay is described as follows: BSK_CASM3C_LDLR: BioMAP Diversity Plus: CASM3C Assay for Low-density lipoprotein receptor (LDLR) Biomarker Activity (AID 2283045).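 Note: LDLR protein level on the cell surface quantified by ELISA.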 To be noted: primary human coronary artery smooth muscle cells; actives raise or lower the signal.

Active and inactive are the calls of the source. Rule for the calls: active = hit-call score of the fitted dose curve at least 0.9, where 1 is the maximum; inactive = score below 0.9.

As a reminder, the AC50 is the midpoint of the concentration-response curve, whichever way the signal moves. In the case of `CC(C)CCCCCCc1ccc(O)cc1`, the half-maximal activity concentration (AC50) in assay [1] was 36.2 µM (active); in assay [2], 28.8 µM (active); in assay [3], 31.2 µM (active); in assay [4] it was 34.3 µM (active); in [5] it was 15 µM (active); in [6], 35.8 µM (active). In addition, the AC50 in [7] is 30.9 µM (active); in [8], 32.6 µM (active); in [9] it was 4.65 µM (active).
As to `OB(O)O`, the result in [1], in assay [2], in assay [3], in assay [10], in [4] and in assay [5] was inactive. Further, the outcome in [6], in assay [7], in assay [8] and in [9] was inactive.
Consider `CCCCC(CC)CN1C(=O)C2C3C=CC(C3)C2C1=O` (centres undefined), for which the outcome in [1], in assay [2], in assay [3], in assay [10], in assay [4] and in assay [5] was inactive. For the same compound, the outcome in [6], in [7], in [8] and in assay [9] was inactive.
On to `CCOC(=O)COc1cc(-n2ncc(C(F)(F)F)c(C)c2=O)c(F)cc1Cl`, for which the result in [1], in assay [2], in assay [3], in assay [10], in assay [4] and in assay [5] was inactive. The outcome in assay [6], in [7], in assay [8] and in assay [9] was inactive.
Take `O=C(O)C1(C(=O)Nc2ccc(Cl)cc2Cl)CC1`: the result in assay [1], in [2], in assay [3], in assay [10], in [4] and in assay [5] was inactive. Moreover, the result in assay [6], in assay [7], in assay [8] and in [9] was inactive.
Regarding `CSC(=O)c1cccc2nnsc12`, the result in assay [1], in assay [2], in assay [3], in assay [10], in assay [4] and in assay [5] was inactive. The outcome in [6], in [7] and in assay [8] was inactive. The AC50 in [9] was 20 µM (active).
As to `N[C@@H](Cc1cc(I)c(Oc2ccc(O)c(I)c2)c(I)c1)C(=O)O`, the outcome in [1], in assay [2], in assay [3], in [10], in [4] and in assay [5] was inactive. Besides, the result in [6], in [7], in [8] and in assay [9] was inactive.
Turning to `Oc1ccc(C(c2ccc(O)cc2)C(Cl)(Cl)Cl)cc1`, the outcome in [1], in [2], in assay [10], in assay [4], in [6] and in assay [7] was inactive. Besides, the AC50 in assay [3] was 9.36 µM (active); in assay [5] it was 20 µM (active); in [8], 20.9 µM (active); in assay [9], 15.5 µM (active).
In the case of `CCN(Cc1c(F)cccc1Cl)c1c([N+](=O)[O-])cc(C(F)(F)F)cc1[N+](=O)[O-]`, the outcome in assay [1], in [2], in assay [3], in assay [4], in assay [6] and in assay [7] was inactive. Moreover, the outcome in assay [8] and in [9] was inactive. The AC50 is 13.5 µM (active) in assay [10] and 12.3 µM (active) in assay [5].
In the case of `C=CCOC(Cn1ccnc1)c1ccc(Cl)cc1Cl` (centres undefined), the result in [1], in assay [2], in [3], in assay [10], in assay [4] and in assay [5] was inactive. For the same compound, the outcome in [6], in assay [7], in [8] and in assay [9] was inactive.
Regarding `CCCCOC(=O)C(C)Oc1ccc(Oc2ccc(C(F)(F)F)cn2)cc1` (centres undefined), the outcome in assay [1], in assay [2], in assay [3], in assay [10], in assay [4] and in assay [5] was inactive. Also, the result in assay [6], in assay [7], in [8] and in [9] was inactive.
Turning to `CCCCCCC(C)OC(=O)COc1nc(F)c(Cl)c(N)c1Cl` (centres undefined), the AC50 was 32.9 µM (active) in assay [1]; 31.9 µM (active) in [2]; 30.2 µM (active) in [3]; 29.9 µM (active) in assay [4]; 36.1 µM (active) in [5]; 31.6 µM (active) in assay [6]. Besides, the AC50 in [7] is 25.7 µM (active); in assay [8], 35.3 µM (active); in [9], 29.7 µM (active). Besides, the result in [10] was inactive.
Consider `CN(C)C(=O)Nc1ccc(Cl)c(Cl)c1`, for which the result in [1], in assay [2], in assay [3], in assay [10], in [4] and in assay [5] was inactive. The outcome in [6], in assay [7], in assay [8] and in assay [9] was inactive.
In the case of `O=C(c1ccccc1)C1CCCCC1`, the result in assay [1], in assay [2], in [3], in [10], in assay [4] and in assay [5] was inactive. Besides, the result in [6], in assay [7], in assay [8] and in assay [9] was inactive.
On to `CCCCCOC(=O)COc1cc(N2C(=O)C3=C(CCCC3)C2=O)c(F)cc1Cl`, for which the result in assay [1], in assay [2], in assay [10], in [4], in assay [7] and in assay [8] was inactive. Further, in [9], the outcome was inactive. Further, the results for the AC50 in assay [3], in assay [5] and in assay [6] were 14.4 µM (active), 12.6 µM (active) and 25.5 µM (active), respectively.
